Assay outcomes as filed in PubChem BioAssay.
HPGD inh: inhibitors of human 15-hydroxyprostaglandin dehydrogenase (HPGD). P15428. purified HPGD, NADH fluorescence kinetic, PGE2 substrate. Potency, µM, most hits filed as inhibitors. hit rate 4.3% among 150,000. AID 894
Target sequence (P15428 whole entry, looked up): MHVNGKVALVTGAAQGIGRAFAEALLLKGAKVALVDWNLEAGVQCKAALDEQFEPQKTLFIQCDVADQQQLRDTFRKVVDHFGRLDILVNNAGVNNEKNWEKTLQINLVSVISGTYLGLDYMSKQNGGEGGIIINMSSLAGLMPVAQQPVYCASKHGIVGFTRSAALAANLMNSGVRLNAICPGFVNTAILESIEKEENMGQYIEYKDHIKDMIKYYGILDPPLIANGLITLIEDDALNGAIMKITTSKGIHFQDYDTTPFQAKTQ
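NADH formation kinetics: reaction with 30 uM PGE2 and 1 mM NAD+ (final), 20 nM enzyme, Tris-HCl pH 8 with Tween 20, after 15 min compound preincubation at room temperature. Fluorescence change, last versus first of five reads.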
ALDH1A1 block: blocks purified human ALDH1A1 activity | P00352 | Purified ALDH1A1, NADH fluorescence, propionaldehyde substrate | Potency, µM (titrated, usually from 75.3 µM), most hits filed as inhibitors | hit rate 7.3% among 220,000 | AID 1030
KDM4E inh: JMJD2E (human) inhibition; hit rate 1.6% among 230,000; Potency, µM (highest dose often 57.1 µM), actives largely listed as inhibitors; B2RXH2; JMJD2E catalytic domain, FDH-coupled NADH fluorescence (FDH is formaldehyde dehydrogenase); note: nearly all actives have a fitted effect of over 50% in size
Target sequence (B2RXH2 1-337 limits assumed): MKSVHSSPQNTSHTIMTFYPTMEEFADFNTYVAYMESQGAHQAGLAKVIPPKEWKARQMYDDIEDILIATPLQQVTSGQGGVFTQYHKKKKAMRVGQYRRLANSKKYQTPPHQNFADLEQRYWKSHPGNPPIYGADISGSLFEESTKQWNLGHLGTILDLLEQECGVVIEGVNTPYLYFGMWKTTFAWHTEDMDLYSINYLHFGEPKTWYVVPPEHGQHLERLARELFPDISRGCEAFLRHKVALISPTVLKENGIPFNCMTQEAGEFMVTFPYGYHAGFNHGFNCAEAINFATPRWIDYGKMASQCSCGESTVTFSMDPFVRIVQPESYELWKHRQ
PNC assembly inh: perinucleolar compartment assembly inhibition; hit rate 3.1% among 140,000; PC3M PTB-GFP, PNC prevalence imaging, 16 h; hits give low values; activity change (PNC), negative = inhibition, % at 10 µM; AID 2417;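 active = readout at or below -70, meaning at least 70% loss of cells showing the perinucleolar compartment, a nuclear body marking cancer cells; inconclusive = readout between -30 and a set limit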
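Compounds are pinned in duplicate onto adhered PC3M cells stably expressing GFP-tagged PTB and incubated 16 h at 37 C. Cells are then fixed, nuclei stained with Hoechst, and PNC-positive cells counted.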
Of the large screens only hits and unclear results are named; the others gave an inactive call; ! = not confirmed by another sample. An excerpt weighted towards active compounds, which were near 11% of everything screened. Unless noted, calls come from the whole dose curve; as a rule, active = well fitted inhibition curve with a large enough effect (not every such curve was filed as active); inconclusive = small, poorly fitted or top-dose-only effect, or another doubt; inactive = no such curve, though single readings can be large or run the other way.

CCSc1nnc(NC(=O)CC)s1	none
CN(C)c1ccc(NC(=O)COC(=O)CCC(=O)c2ccc(F)cc2)cc1	ALDH1A1 block 10µM
CCCCNC(=O)C1CCCN1C(=O)NC1CCCCC1 (stereo unspecified)	PNC assembly inh -100
Cc1ccc(OCC(O)CN2CCN(c3ccccc3)CC2)cc1 (stereo unspecified)	none
COCCN(C(=O)CC(C)(C)C)c1nnc(-c2cccnc2)s1	none
COc1cc2[nH]c3c(=O)n4c(nc3c2cc1OC)SCCC4	ALDH1A1 block inconclusive (no result: HPGD inh, PNC assembly inh)
O=C1C=CC(=O)C(C2=C3C(=O)N(CCc4ccccc4)CC(=O)N3CCC2)=C1	HPGD inh 1.6µM, ALDH1A1 block 2.2µM, KDM4E inh inconclusive
COc1ccc(CCNC(=O)CC2SC(=NCc3ccccc3OC)NC2=O)cc1 (stereo unspecified)	ALDH1A1 block inconclusive (no result: HPGD inh, PNC assembly inh)
CNc1nc(NC#N)nc(SC)n1	none (no result: HPGD inh, ALDH1A1 block, PNC assembly inh)
Cc1cccc(C)c1NC(=O)CSc1cc(C(=O)c2nccn2C)c2ccccc2n1	none
Cc1ccc(S(=O)(=O)CCc2nnc(NC(=O)CCl)s2)cc1C	ALDH1A1 block 1µM (no result: HPGD inh, PNC assembly inh)
C/C(=N/OCC(=O)Nc1ccc(C)cc1C)c1cccs1	HPGD inh 7.9µM
Cc1cc(=O)[nH]c(SCC(=O)O)c1C#N	none (no result: HPGD inh)
Cc1ccc(N=CC=C2OC(C)(C)C(C)(C)O2)cc1	ALDH1A1 block inconclusive, KDM4E inh inconclusive
CCOCC(=O)Nc1cc(Cl)c(OC)cc1OC	none (no result: HPGD inh, PNC assembly inh)
CCCCNC(=O)COC(=O)c1ccccc1F	none (no result: HPGD inh, ALDH1A1 block, PNC assembly inh)
CCOC(=O)c1ccc(-n2c(N)c(C(=O)NCc3ccco3)sc2=S)cc1	HPGD inh 28.2µM, ALDH1A1 block 17.8µM, KDM4E inh inconclusive
Cc1cccc(Nc2ccc(C(=O)N3CCOCC3)cn2)c1	KDM4E inh inconclusive (no result: HPGD inh, PNC assembly inh)
COc1cccc(Nc2ncc3nc(-c4cc(F)cc(F)c4)c(=O)n(C4CC4)c3n2)c1	none (no result: KDM4E inh, PNC assembly inh)
O=C(c1csnn1)N1CCC2(CC1)CCN(c1ccccn1)CC2	ALDH1A1 block inconclusive (no result: KDM4E inh, PNC assembly inh)
COCC1CCCN(C(=O)c2ccc(OC3CCN(Cc4ccccn4)CC3)cc2)C1 (stereo unspecified)	none (no result: HPGD inh, PNC assembly inh)
CCOC(=O)c1ccc(NC2OC(=O)c3ccccc32)cc1 (stereo unspecified)	PNC assembly inh -93.8
O=C(COC(=O)CN1C(=O)c2ccccc2C1=O)Nc1ncc(Cl)cc1Cl	ALDH1A1 block inconclusive
Cc1cc(C)cc(NC(=S)NCCc2ccc(S(N)(=O)=O)cc2)c1	ALDH1A1 block inconclusive
CSCSC1=C(C#N)C(c2ccc(Cl)cc2)C(C(C)=O)=C(C)N1 (stereo unspecified)	HPGD inh 32µM, ALDH1A1 block 8.9µM, KDM4E inh inconclusive
O=c1c(CCc2ccccc2)nc2cncnc2n1-c1ccccc1	ALDH1A1 block inconclusive (no result: KDM4E inh, PNC assembly inh)
COCc1c(C)cc(C)c(/C=N/O)c1C	HPGD inh 14µM
CCC(C)[C@H](Nc1nc(-c2ccccc2)nc2c1oc1ccccc12)C(=O)O (stereo partly specified)	ALDH1A1 block 0.79µM
O=C(NCCc1csc(-c2cccnc2)n1)c1ccc(Br)o1	HPGD inh inconclusive, ALDH1A1 block 22.4µM
COCCn1nnnc1C(c1ccc(C)cc1)N1CCN(Cc2ccc3c(c2)OCO3)CC1 (stereo unspecified)	none (no result: HPGD inh)
CC(C)(C)COS(=O)OCC(C)(C)C	none (no result: KDM4E inh, PNC assembly inh)
Cc1oc(-c2nc3ccccc3n2C)cc1C(=O)c1ccccc1	HPGD inh 35µM, ALDH1A1 block inconclusive
CCC(C)c1ccc(O)c(N)c1 (stereo unspecified)	HPGD inh inconclusive, ALDH1A1 block 25µM
NCCSC[C@H](N)C(=O)O	none (no result: KDM4E inh, PNC assembly inh)
Cc1ccc2sc(NC(=O)CN3C(=O)c4ccccc4C3=O)nc2c1C	PNC assembly inh -118.9
CCCOc1cccc(C(=O)NC(=S)Nc2cccc(C(F)(F)F)c2)c1	ALDH1A1 block 18µM, PNC assembly inh inconclusive
COc1ccc(S(=O)(=O)N2CCCC2C(=O)n2nc(C)cc2C)cc1 (stereo unspecified)	none (no result: HPGD inh, PNC assembly inh)
CC(=O)/C(C#N)=C1\NC(=O)C(Cc2ccccc2C)S1 (stereo unspecified)	none (no result: HPGD inh, ALDH1A1 block, PNC assembly inh)
COCCCNC(=O)c1ccc(C2SCC(=O)N2Cc2ccco2)cc1 (stereo unspecified)	ALDH1A1 block inconclusive (no result: HPGD inh, PNC assembly inh)
COc1cccc(-c2cc(C(F)(F)F)nc(NCc3ccco3)n2)c1	KDM4E inh inconclusive, PNC assembly inh -100
CC(=O)Nc1ccc(S(=O)(=O)N2CCN(Cc3ccccc3[N+](=O)[O-])CC2)cc1	ALDH1A1 block 22.4µM (no result: HPGD inh, PNC assembly inh)
COc1ccc(C2c3sc(=O)[nH]c3SC3C4CCC(C4)C23)cc1 (stereo unspecified)	HPGD inh inconclusive, ALDH1A1 block 22µM
O=C(O)CCC(=O)NC1CCCCC1	none
CC(C)c1ccc(C2NC(=S)NC3=C2C(=O)CC(C)(C)C3)cc1 (stereo unspecified)	ALDH1A1 block 2µM
CCOC(=O)CCC(=O)Nc1ccc([N+](=O)[O-])cc1C	none (no result: HPGD inh, PNC assembly inh)
CCCCCCn1c(CN2CCN(C)CC2)nc2c1c(=O)n(C)c(=O)n2C	PNC assembly inh -122
COC(=O)CCCC1=CC2=CC(=O)C(C)(OC(=O)c3cccs3)C(=O)C2=CN1CCc1c[nH]c2ccccc12 (stereo unspecified)	KDM4E inh 5.6µM! (no result: PNC assembly inh)
O=C(NC(=S)N1CCN(c2ccc([N+](=O)[O-])cc2)CC1)c1ccccc1F	ALDH1A1 block 25µM
c1cnc2ccc(C(c3nnnn3C3CCCCC3)N3CCCCC3)cc2c1 (stereo unspecified)	ALDH1A1 block inconclusive, PNC assembly inh -100.0
CC(Cn1cnc2ccccc21)C(=O)O (stereo unspecified)	PNC assembly inh -100.0
CCOC(=O)Cc1csc(SCn2nnc3ccccc3c2=O)n1	ALDH1A1 block inconclusive
COc1ccc(C[C@@](C)(N)C(=O)O)cc1OC	KDM4E inh 11.2µM (no result: PNC assembly inh)
Cc1cccc2[nH]c(SCC(=O)N3CCOCC3)nc12	none (no result: HPGD inh, PNC assembly inh)
CSc1ccccc1NC(=O)C(=O)c1c[nH]c2ccccc12	none (no result: HPGD inh, PNC assembly inh)
Cc1cc(CN(C)C(=O)CC2C(=O)NCCN2Cc2c(F)cccc2Cl)n[nH]1 (stereo unspecified)	ALDH1A1 block 16µM (no result: HPGD inh, PNC assembly inh)
COc1ccccc1NS(=O)(=O)c1cc(NC(=O)Nc2cccc(C)c2)ccc1N1CCCCC1	HPGD inh inconclusive, ALDH1A1 block inconclusive
C=CCOc1ccccc1/C=c1\sc2nc(=O)c(C)nn2c1=O	ALDH1A1 block 22µM
COc1ccc(C(=O)N2CCN(c3ncnc4c(-c5ccccc5)nsc34)CC2)cc1	HPGD inh inconclusive, ALDH1A1 block 2.8µM
COc1ccc(-c2noc(CCC(=O)Nc3cccnc3)n2)cc1OC	ALDH1A1 block inconclusive, PNC assembly inh -100
Cn1c(=O)n(C)c2cc(NS(=O)(=O)c3ccc4c(c3)CCCC4)ccc21	ALDH1A1 block 1µM
C=CCNC(=S)/C(=C(/[O-])c1ccccc1Br)[n+]1ccccc1	none (no result: HPGD inh, PNC assembly inh)
CNC[C@H](O)[C@H](O)[C@H](O)[C@H](O)CO	none (no result: PNC assembly inh)
